Screening data: PubChem, several laboratories
Hits are enriched below; roughly 3.9% of the tested compounds scored in any of these assays.
HGIII-sPLA2 inh: Blocks human group III sPLA2 activity | QFRET BODIPY PC-A2 liposome hydrolysis, fluorescence | inhibition, % at 12.2 µM | AID 743126 | actives 0.56% (n = 370,000);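 active = inhibition above mean plus 3 SD of compounds lying within the high and low control bounds, cut at about 19% in these data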
Target sequence (Q9NZ20 whole entry, looked up): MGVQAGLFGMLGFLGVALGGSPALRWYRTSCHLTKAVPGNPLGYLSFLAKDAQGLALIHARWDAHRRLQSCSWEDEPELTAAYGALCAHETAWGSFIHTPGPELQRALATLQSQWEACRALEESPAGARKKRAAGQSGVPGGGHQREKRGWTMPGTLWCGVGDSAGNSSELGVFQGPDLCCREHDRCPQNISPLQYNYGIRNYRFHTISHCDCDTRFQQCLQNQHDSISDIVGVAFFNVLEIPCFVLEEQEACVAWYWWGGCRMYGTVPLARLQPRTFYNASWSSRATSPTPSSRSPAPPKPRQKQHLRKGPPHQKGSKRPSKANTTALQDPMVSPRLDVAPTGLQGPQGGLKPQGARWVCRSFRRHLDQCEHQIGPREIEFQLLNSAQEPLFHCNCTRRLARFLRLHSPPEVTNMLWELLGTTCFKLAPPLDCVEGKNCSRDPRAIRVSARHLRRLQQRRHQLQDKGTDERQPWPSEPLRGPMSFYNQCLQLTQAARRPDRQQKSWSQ
AHR activator: activates the human aryl hydrocarbon receptor; P35869; AHR-responsive luciferase reporter cells, luminescence; activation, % at 5 µM; actives 2.5% (n = 320,000); in the data active = activation above about 47%
PLC-beta3 inh: PLC-beta3 (human) inhibition, primary screen. Purified PLC-beta3, fluorogenic substrate, fluorescence. inhibition, % at 12.2 µM. actives 0.18% (n = 370,000). AID 720704; in the data active = inhibition above about 11%
PLC-gamma1 inh: blocks human PLC-gamma1 enzyme activity; P19174; purified PLC-gamma1, fluorogenic substrate, fluorescence; inhibition, % at 12.2 µM; actives 0.84% (n = 370,000); in the data active = inhibition above about 9.5%
CR mimetic SO: lowers age-related superoxide in aged yeast cells; S. cerevisiae aged cells, superoxide DHE fluorescence; active compounds read low; superoxide response (% of plate mean), % at 10 µM; actives 0.18% (n = 330,000); AID 2690;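 active = superoxide response under a set limit, about three screen SD below normal, cut at about 65% in these data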;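 note: yeast aged for seven days with compound at 30 °C before DHE staining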
HIF act: HIF pathway transcriptional activation; U2OS HRE-luciferase reporter, luminescence; normalized: DMSO 0%, desferrioxamine 100%; activation, % at 7.5 µM (by protocol); actives 0.32% (n = 300,000); AID 1910;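 active = mean activation of at least 10% of the iron chelator positive control signal, with at least half of replicates also reaching 10%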
sPLA2 confirm: human GIII-sPLA2 inhibition, confirmation | shares compounds with HGIII-sPLA2 inh | recombinant hGIII-sPLA2, BODIPY PC-A2 QFRET fluorescence | inhibition, % at 12.2 µM | actives 34% (n = 2,000);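 active = mean inhibition across triplicates above the hit cutoff set in the earlier primary screen, cut at about 19% in these data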
535nm interf: counter-screen for HGIII-sPLA2 inhibitors: 535nm fluorescence interference. inhibition, % at 12.2 µM. BODIPY FL product fluorescence interference, QFRET. AID 743282. shares compounds with HGIII-sPLA2 inh. actives 8.5% (n = 2,000);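 active = average inhibition above the solvent-only control mean plus 3 SD, cut at about 6% in these data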
535nm interf DR: counter-screen for HGIII-sPLA2 inhibitors: 535nm fluorescence interference, dose response; shares compounds with HGIII-sPLA2 inh; BODIPY FL product fluorescence interference, cell-free; IC50, µM; 240 tested, under 10 active; AID 743455;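 active = IC50 at or below 10 µM; inactive = IC50 above 10 µM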
Of the large screens only hits and unclear results are named; the others gave an inactive call (follow-up assays come after a bar, where shown).

CCN(CC)S(=O)(=O)c1ccc(Cl)c(NC(=O)COc2ccc3c(C)cc(=O)oc3c2)c1	HGIII-sPLA2 inh 21 | sPLA2 confirm inactive | 535nm interf inactive
COc1cc(NC(=S)N2CCN(c3ccccn3)CC2)c(OC)cc1Cl	HGIII-sPLA2 inh 22 | sPLA2 confirm inactive | 535nm interf inactive
O=C(NCCc1ccccn1)C1CCN(S(=O)(=O)c2ccc3ccccc3c2)CC1	none
COc1ccc(NC(=O)C(=O)N/N=C/c2cccnc2)c(OC)c1	HGIII-sPLA2 inh 20 (no result: HIF act) | sPLA2 confirm inactive | 535nm interf inactive
Cc1ccc2oc(C(=O)N(C)CCC(O)c3ccccc3)c(C)c2c1 (stereo not given)	none
O=C(COC(=O)c1cccs1)Nc1cccc(S(=O)(=O)N2CCOCC2)c1	none
COc1ccc(/C=C/C(=O)NC(=S)NNC(=O)c2ccco2)cc1OC	HGIII-sPLA2 inh 20.1 | sPLA2 confirm 25.3 | 535nm interf inactive
CCCCNC(=O)OC1CCC12CCC(c1ccccc1)CC2 (stereo not given)	none (no result: AHR activator, CR mimetic SO, HIF act)
COc1ccccc1N1CCN(N=Cc2ccccc2Br)CC1	HGIII-sPLA2 inh 19 (no result: AHR activator, CR mimetic SO, HIF act) | sPLA2 confirm inactive | 535nm interf inactive
O=C(CNc1cccc(Cl)c1)NNC(=S)NCc1ccccc1	HGIII-sPLA2 inh 27 | sPLA2 confirm 32 | 535nm interf inactive | 535nm interf DR inactive
CC(=O)Nc1ccc(-c2csc(NNC(=O)c3ccccc3)n2)cc1	HGIII-sPLA2 inh 33 | sPLA2 confirm 22 | 535nm interf inactive
NC1=NC[C@@H](CC2CCCCC2)N1CCc1cc(C(F)(F)F)cc(C(F)(F)F)c1	none (no result: HGIII-sPLA2 inh, PLC-beta3 inh, PLC-gamma1 inh, HIF act)
O=C(NC(=S)Nc1ccc2oc(=O)ccc2c1)c1cc2ccccc2o1	HGIII-sPLA2 inh 22.3 | sPLA2 confirm inactive | 535nm interf inactive
O=C(Cc1c(Cl)cccc1Cl)Nc1cccc(S(=O)(=O)N2CCOCC2)c1	none
COc1cc(C(=O)Nc2ccncc2)cc(OC)c1OC	HGIII-sPLA2 inh 21 | sPLA2 confirm inactive | 535nm interf inactive
COc1ccc(NC(=S)NNC(=O)CNc2ccc(Cl)cc2)cc1	HGIII-sPLA2 inh 29 | sPLA2 confirm 35 | 535nm interf 7.4
Cc1cc(C(=O)COc2ccc3ccc(=O)oc3c2)c(C)n1Cc1cccs1	HGIII-sPLA2 inh 21 | sPLA2 confirm inactive | 535nm interf inactive
O=C(Nc1ccc2c(c1)OCO2)NC1CCN(S(=O)(=O)c2ccc(F)cc2)CC1	none (no result: AHR activator, CR mimetic SO, HIF act)
COc1cccc(Nc2nc(C(N)c3ccccc3)cs2)n1 (stereo not given)	HGIII-sPLA2 inh 24 (no result: AHR activator, CR mimetic SO, HIF act) | sPLA2 confirm inactive | 535nm interf inactive
Cc1ccccc1CN1CCCCC(NC(=O)c2ccccc2C)C1=O (stereo not given)	none (no result: AHR activator, CR mimetic SO, HIF act)
O=C(COC(=O)c1ccccc1Br)NCCC1=CCCCC1	none
CC(C)Oc1ccc(CC2CCC(=O)N(C)C2=O)cc1 (stereo not given)	HGIII-sPLA2 inh 21 (no result: HIF act) | sPLA2 confirm inactive | 535nm interf inactive
CN(CCCOC(=O)c1cc2ccccc2o1)C1CN(Cc2cn(Cc3ccccc3Cl)nn2)S(=O)(=O)C1 (stereo not given)	none (no result: AHR activator, CR mimetic SO, HIF act)
O=C(CNc1ccc2ccccc2c1)N/N=C/c1ccncc1	HGIII-sPLA2 inh 20 | sPLA2 confirm inactive | 535nm interf inactive
COc1ccc(Br)cc1CSC(=N)N	HGIII-sPLA2 inh 33 | sPLA2 confirm inactive | 535nm interf inactive
Cc1ccc(NC(=O)N2CCC(N(C)CCC(C)C)CC2)cc1F	none (no result: AHR activator, CR mimetic SO, HIF act)
Fc1ccc(-n2c(-c3cc(C4CC4)[nH]n3)n[nH]c2=S)cc1Cl	HGIII-sPLA2 inh 27.6 | sPLA2 confirm 23.5 | 535nm interf inactive
Cc1ccc(C)c(OCCCCN2CCCCC2)c1	HGIII-sPLA2 inh 21 | sPLA2 confirm inactive | 535nm interf inactive
COc1ccc(C2NC(=S)N(Cc3ccc(Cl)cc3)C(C)=C2C(C)=O)cc1 (stereo not given)	none (no result: AHR activator, CR mimetic SO, HIF act)
CCCc1nc2ccc(Br)cn2c1Cc1cccc(Cl)c1	none (no result: AHR activator, CR mimetic SO, HIF act)
Cc1ccc(O)c(N=Nc2nccs2)c1	HGIII-sPLA2 inh 25 (no result: HIF act) | sPLA2 confirm inactive | 535nm interf 9.9
Cn1c(=O)[nH]c(=O)c2c1nc(SCCN1CCOCC1)n2Cc1ccccc1	none
CCCC[C@H]1C2CC(OC(=O)Nc3ccccc3C(F)(F)F)C(C2)[C@H]2CCCCN21 (stereo not given in full)	none (no result: AHR activator, CR mimetic SO, HIF act)
Cc1ccc(C(=O)NC(=S)Nc2c(C)ccc3nsnc23)cc1	HGIII-sPLA2 inh 23, AHR activator 94 | sPLA2 confirm inactive | 535nm interf inactive
O=c1nc(NCc2ccccc2Cl)cn[nH]1	HGIII-sPLA2 inh 25 | sPLA2 confirm inactive | 535nm interf inactive
c1ccc2c(c1)c1c3n2CCNC3CCC1 (stereo not given)	HGIII-sPLA2 inh 25.9 | sPLA2 confirm 29.9 | 535nm interf inactive | 535nm interf DR inactive
Cc1nn(CC(=O)NCCCN2CCCC2=O)c(C)c1[N+](=O)[O-]	none (no result: HIF act)
Cc1ccccc1OCC(=O)Nc1ccc2c(c1)OCO2	HGIII-sPLA2 inh 23 | sPLA2 confirm inactive | 535nm interf inactive
c1ccc2c(c1)nc(CN1CCOCC1)n1c3ccccc3nc21	none
O=C(OCC(=O)C12CC3CC(CC(C3)C1)C2)c1ccccc1O	HGIII-sPLA2 inh 19 (no result: HIF act) | sPLA2 confirm inactive | 535nm interf inactive
CCCCC(=O)Nc1c2c(nn1-c1cccc(C)c1C)CS(=O)(=O)C2	HGIII-sPLA2 inh 20 | sPLA2 confirm inactive | 535nm interf inactive
CCCCn1c(N)c(N(CCOC)C(=O)C2CCN(S(=O)(=O)c3ccc(C)cc3)CC2)c(=O)[nH]c1=O	HGIII-sPLA2 inh 22 | sPLA2 confirm inactive | 535nm interf inactive
Cc1ccc2c(c1)NC(=O)CC(c1ccccc1)=N2	none
Cc1[nH]nc2c1C(c1ccc3c(c1)OCO3)N(Cc1ccccc1)C2=O (stereo not given)	none (no result: AHR activator, CR mimetic SO, HIF act)
COc1ccccc1/C=C/C=N/n1c(-c2cc(-c3ccccc3)n[nH]2)n[nH]c1=S	HGIII-sPLA2 inh 21 | sPLA2 confirm inactive | 535nm interf 9.5
Cc1n[nH]c(=O)n1-c1ccc(OCc2ccccc2)cc1	none
COc1cc(OC)c(-c2nc3cnccc3n2C)cc1OC	none
CCCCCCSc1ccc([C@H]2N[C@@](CC(C)C)(C(=O)OC)[C@H]3C(=O)N(C)C(=O)[C@@H]23)cc1	none
CC(=O)c1sc(N/N=C/c2cccc(O)c2)nc1C	none
